# KCNQ2 enhance – KCNQ2 (rat) channel potentiation; CHO-K1 KCNQ2, FluxOR thallium flux fluorescence; stronger effect = higher value; AID 2239; 0.54% of 310,000 active; O88943; B-score at 10 µM;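 active = fluorescence ratio B-score at least 3 SD of library B-scores, with initial fluorescence B-score within 3 of them, cut at about 5.3 in these data; same plate scores as AID 2156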;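 note: B-score of peak minus minimum over baseline fluorescence ratio after K+ and Tl+ stimulus; positive B-score means potentiation of KCNQ2 with more thallium influx and brighter signal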
# KCNQ2 inh – KCNQ2 (rat) channel inhibition; CHO-K1 KCNQ2, FluxOR thallium flux, 20 min; stronger effect = lower value; B-score at 10 µM; 1.1% of 310,000 active; AID 2156;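 active = fluorescence ratio B-score at most minus 3 library SDs, with starting brightness B-score within 2 library SDs, cut at about -5.5 in these data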
# Kir21 confirm – confirmation of mouse Kir2.1 potassium channel inhibitors; Tl flux remaining, % of negative control (stronger effect = lower value), % at 10 µM; shares compounds with KCNQ2 enhance; Kir2.1-expressing cells, FluxOR thallium flux fluorescence; stronger effect = lower value; 41% of 2,300 active;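 active = Primary-screen hit whose thallium flux fell at least 3 control SD below untreated wells in both duplicates, with normal baseline fluorescence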;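 note: 0% = blank wells without stimulus and 100% = stimulated no-compound controls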
# Target sequence (P35561 whole entry, looked up): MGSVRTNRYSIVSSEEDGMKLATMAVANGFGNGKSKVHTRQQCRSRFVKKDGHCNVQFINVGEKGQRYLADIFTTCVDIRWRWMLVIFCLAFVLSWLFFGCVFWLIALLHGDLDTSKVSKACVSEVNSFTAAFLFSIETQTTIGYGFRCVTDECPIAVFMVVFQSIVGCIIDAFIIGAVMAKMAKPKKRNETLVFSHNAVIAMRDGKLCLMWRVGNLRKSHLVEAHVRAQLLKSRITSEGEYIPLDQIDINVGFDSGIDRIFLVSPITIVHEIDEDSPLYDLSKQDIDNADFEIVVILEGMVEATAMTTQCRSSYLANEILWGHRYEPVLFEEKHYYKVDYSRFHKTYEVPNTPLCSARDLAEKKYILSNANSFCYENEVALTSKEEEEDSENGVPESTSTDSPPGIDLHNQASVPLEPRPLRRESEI
# HEK293 Tl flux – parental HEK293 activity in Kir2.1 inhibitor counter-screen | shares compounds with KCNQ2 enhance | parental HEK293 cells, FluxOR thallium flux fluorescence; 0% = unstimulated blank wells | FluxOR signal as % of negative control (100 = no effect), % at 10 µM | 19% of 2,300 active | AID 2105;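 active = dye signal at least 3 control SD above or below untreated wells in both duplicates, raw fluorescence within 3, either direction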;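 note: percent is based on the flux ratio of peak minus minimum fluorescence over baseline F0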
# CHO-K1 ctr – counter-screen for KCNQ2 potentiators: effect in parental CHO-K1 cells; FluxOR thallium flux fluorescence; zero = vehicle mean+3SD, 100% = vehicle-minus-blank window; 43% of 1,200 active; activity increase over 3SD of controls, % at 10 µM; shares compounds with KCNQ2 enhance; AID 2282;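 active = signal rise of at least 3 SD above the untreated control mean, in both duplicate wells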;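 note: counter screen of KCNQ2 potentiator hits so any rise reflects channel-independent effects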
# KCNQ1 sel pot – selectivity of KCNQ2 potentiators: effect on human KCNQ1; CHO KCNQ1 stable, FluxOR thallium flux fluorescence; beyond 3SD, as % of vehicle-control signal; shares compounds with KCNQ2 enhance; activation over 3SD threshold, % at 10 µM; 28% of 1,200 active;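 active = fluorescence ratio rise of at least 3 SD of vehicle wells above their mean, in both replicate wells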;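 note: 0% = vehicle mean plus 3 SD and 100% = vehicle minus unstimulated blank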
# KCNQ2 pot conf – confirmation of rat KCNQ2 potassium channel potentiators; shares compounds with KCNQ2 enhance; CHO-KCNQ2 cells, FluxOR thallium flux fluorescence; potentiation, less the hit threshold, % at 10 µM; 68% of 1,200 active; AID 2287;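 active = fluorescence ratio rising 3 SD or more over the vehicle control mean in both replicates, plus primary screen hit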;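 note: peak minus minimum thallium fluorescence divided by baseline after K/Tl stimulus; 0% = vehicle mean plus 3 SD and 100% = vehicle minus unstimulated blank difference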
# Kir2-1 sel – tests whether KCNQ2 potentiators also affect mouse Kir2.1; shares compounds with KCNQ2 enhance; HEK293 Kir2.1, FluxOR thallium flux fluorescence; activity over 3SD threshold, % at 10 µM; 2% of 1,200 active; AID 2345;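 active = fluorescence ratio rise of at least 3 SD above the vehicle-control mean, seen in both replicates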;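 note: 0% = vehicle mean plus 3 SD and 100% = vehicle minus no-stimulus blank window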
# KCNQ2 W236L MoA – KCNQ2 potentiators acting on retigabine-insensitive rat KCNQ2 W236L mutant | shares compounds with KCNQ2 enhance | CHO KCNQ2-W236L, automated patch clamp current | current increase over 3SD of negative controls (%), stronger effect = higher value, % at 25 µM | 10% of 940 active | AID 2558;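 active = current increase at least 3 SD of the untreated controls above them in both duplicate recordings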
# Starred values were filed as active, the others as inactive; i = inactive; nt = no result given. Compounds with a hit are over-represented: about 1.6% of the library has one in this group of screens.
SMILES,KCNQ2 enhance,KCNQ2 inh,Kir21 confirm,HEK293 Tl flux,others
CCOc1ccc(Cl)cc1CNCCCSc1nc(C)cc(C)n1,0.03,i,52%*,i,
C/C(=N\NC(N)=O)C1CC(Cc2ccccc2)C(=O)O1 (centres undefined),nt,i,nt,nt,
O=C(COc1cc(O)c2c(=O)c3ccccc3oc2c1)OCc1ccccc1,nt,i,nt,nt,
CC1c2ccsc2CCN1S(=O)(=O)c1ccccc1 (centres undefined),0.51,i,52%*,i,
Cc1nn(CC(=O)NCCc2cccs2)c(=O)c2cc3ccccc3n12,nt,i,nt,nt,
CCCCCCCCC1=NCCc2c1[nH]c1ccccc21,nt,i,20%*,i,
C#CCNC(=O)C1=C[C@@H](c2ccc(C#C)cc2)C[C@@H](OCc2ccc(CO)cc2)O1,nt,i,66%*,i,
CCc1ccc(/C=C2/C(=O)N(c3ccccc3)C(=S)N2CC(=O)OC)s1,nt,i,nt,nt,
c1ccc2c(c1)nc(N1CCOCC1)c1nncn12,nt,i,nt,nt,
COc1cc(Br)cc(/C=N/NC(=O)Cc2ccccc2)c1O,5.3*,i,i,72%*,CHO-K1 ctr=-10;KCNQ1 sel pot=-18;KCNQ2 pot conf=8.0*;Kir2-1 sel=-36;KCNQ2 W236L MoA=i
COc1ccc(/C=N/N=C/c2ccc(OC)c(OC)c2)cc1OC,0.43,i,nt,nt,
CCOc1cccc(CNCc2cccnc2)c1OCc1ccccc1,1.3,i,45%*,i,
Cc1cccc(Oc2ccccc2NC(=O)CN2C(=O)NC3(CCCC3)C2=O)c1,4.4,i,nt,nt,
O=C(Cn1c(CO)nc2ccccc21)Nc1ccccc1Cl,0.1,i,i,i,
COc1ccc(N2CCN(c3ncnc4scc(-c5ccc(C)cc5)c34)CC2)cc1,3.5,i,nt,nt,
COc1ccc(OC)c(N2CC(O)(c3ccccc3)[N+]3=C2SCCC3)c1 (centres undefined),nt,i,nt,nt,
CCN(CC)S(=O)(=O)c1ccc(Cl)c(C(=O)OC2CC(C)OC2=O)c1 (centres undefined),nt,i,nt,nt,
CC1=NNC(=O)C1CC(=O)N/N=C(\C)c1ccco1 (centres undefined),nt,i,nt,nt,
Cc1ccc(CNS(=O)(=O)c2cc3c4c(c2)CCN4C(=O)CC3)cc1,nt,i,nt,nt,
Cc1cccc(OCC(O)Cn2c(=N)n(CCN3CCCCC3)c3ccccc32)c1 (centres undefined),nt,i,nt,nt,
CC1=NN(C(=O)c2c(Br)cnn2C)C(O)(C(F)(F)F)C1 (centres undefined),14*,i,i,i,CHO-K1 ctr=-17;KCNQ1 sel pot=-6;KCNQ2 pot conf=-13;Kir2-1 sel=-32
CC(=O)N(CCC(Cc1ccccc1)c1ccco1)Cc1ccco1 (centres undefined),-6,-6*,38%*,i,
CCCCCC/C(C)=C1/SC(=S)NC1=O,22*,i,i,438%*,CHO-K1 ctr=6.0*;KCNQ1 sel pot=-23;KCNQ2 pot conf=104*;Kir2-1 sel=-3;KCNQ2 W236L MoA=71%*
O=C(c1cccs1)N1CCN(c2ncc(Br)cn2)CC1,nt,i,nt,nt,
Oc1ccccc1C1=Nc2ccccc2N=C(c2cccs2)C1,nt,i,nt,nt,
SMILES,KCNQ2 enhance,KCNQ2 inh,Kir21 confirm,HEK293 Tl flux,others
COc1ccc(/C=C/CN2CCCC(C(=O)c3ccc(OC)c(F)c3)C2)cc1 (centres undefined),nt,i,nt,nt,
COc1ccc(C(CCN2CCOCC2)c2c(O)cc(OC)cc2OC)cc1 (centres undefined),0.49,i,nt,nt,
O=C(O)Cn1c(=O)c2c3c(sc2n(Cc2ccccc2)c1=O)CCCC3,nt,i,nt,nt,
O=S(=O)(NNc1cccc(Cl)n1)c1ccc(Cl)cc1,nt,i,nt,nt,
Cc1cccc(OCC(=O)OC(C)CN2CCCCC2)c1 (centres undefined),0.71,i,nt,nt,
Cc1ccc(C(C)NC(=O)C23CC4CC(CC(C4)C2)C3)cc1 (centres undefined),6*,i,i,i,CHO-K1 ctr=-4;KCNQ1 sel pot=65*;KCNQ2 pot conf=6.5*;Kir2-1 sel=-22;KCNQ2 W236L MoA=i
Cc1cc(C)n(C(=O)CNC(=O)c2cccc(F)c2)n1,2.3,i,nt,nt,
CN(CC(=O)Nc1ccccc1Oc1ccccc1)Cc1ccccc1F,nt,i,nt,nt,
Cc1ccc(C(O)(CNCc2ccccc2)c2ccccc2)cc1 (centres undefined),nt,i,46%*,i,
O=C1CC(N2CCN(C3CC(=O)N(CCc4ccccc4)C3=O)CC2)C(=O)N1CCc1ccccc1 (centres undefined),0.42,i,nt,nt,
O=C(CSc1nnc(NC(=O)c2ccccc2F)s1)NC1CC1,nt,i,nt,nt,
COc1ccc(CO[C@@H]2O[C@H](CO)[C@@H](O)[C@H](O)[C@H]2NC(C)=O)cc1OC,nt,i,nt,nt,
CCn1c(=O)c(=O)[nH]c2cc(C(=O)N3CCN(Cc4ccc5c(c4)OCO5)CC3)ccc21,0.99,i,nt,nt,
Cc1cc(C)c(NC(=O)C2CSCCS2)c(C)c1 (centres undefined),6.5*,i,i,i,CHO-K1 ctr=23*;KCNQ1 sel pot=15*;KCNQ2 pot conf=-3;Kir2-1 sel=-32;KCNQ2 W236L MoA=i
CC(C)c1ccc2nc(NC(=O)C3CC3)sc2c1,5.6*,i,i,68%*,CHO-K1 ctr=21*;KCNQ1 sel pot=-8;KCNQ2 pot conf=28*;Kir2-1 sel=-32;KCNQ2 W236L MoA=27%*
COc1cc(Cl)c(C)cc1NC(=O)CC1CCCC1,5.8*,i,i,i,CHO-K1 ctr=-9;KCNQ1 sel pot=-18;KCNQ2 pot conf=24*;Kir2-1 sel=-32;KCNQ2 W236L MoA=i
CC1CCCC1/C(=N/O)c1ccccc1 (centres undefined),0.31,i,nt,nt,
O=C(c1ccc(Br)cc1)N1CCC(C(=O)N2CCN(c3ccccc3)CC2)CC1,1.5,i,nt,nt,
COc1ccc(-c2oc3ccccc3c(=O)c2OC(C)=O)cc1,6.7*,i,i,310%*,CHO-K1 ctr=89*;KCNQ1 sel pot=-21;KCNQ2 pot conf=19*;Kir2-1 sel=-27;KCNQ2 W236L MoA=i
CC1CCCCN1S(=O)(=O)c1cccc(S(=O)(=O)N2CCOCC2)c1 (centres undefined),nt,i,nt,nt,
Cc1cccc(NC(=O)Nc2ccccc2[N+](=O)[O-])n1,0.5,i,nt,nt,
O=c1cc(-c2ccccc2)c2c(O)cc(O)cc2o1,1.4,i,nt,nt,
CC(C)(C)NC(=O)c1ccc2c(c1)N(CC(=O)N1CCCCC1)C(=O)C(C)(C)O2,0.93,i,nt,nt,
O=C(COc1ccc(Br)cc1Cl)NC1CCN(Cc2ccccc2)CC1,nt,i,21%*,i,
O=C(CSc1nc2ccccc2c(=O)n1NC(=O)Cc1ccccc1)NCc1ccccc1,0.8,i,nt,nt,
Cc1ccc(NC(=O)COC(=O)C2CC2C)c(S(=O)(=O)N2CCCCC2)c1 (centres undefined),5.3*,i,i,i,CHO-K1 ctr=-14;KCNQ1 sel pot=-17;KCNQ2 pot conf=-23;Kir2-1 sel=-50
OC(CNCc1ccccc1)(c1ccc(F)cc1)c1ccc(F)cc1,nt,i,38%*,i,
N#C/C(=C\c1ccc(F)c(Br)c1)C(=O)NC1CC1,nt,i,nt,nt,

# Compound activity as filed in PubChem.
